An excerpt weighted towards active compounds, which were near 0.56% of everything screened.
Vif inh = blocks HIV Vif function; 340,000 tested, 0.35% active; inhibition, % at 7.49 µM; HEK293T cells, Vif self-association by quenched fluorescence, imaging, 24 h; AID 602346; in the data active = inhibition above about 50%, passing the limit was not always enough; inconclusive = no clear call, values can overlap the other calls; inactive = below about 31%
PDI inh = blocks human protein disulfide isomerase activity | P07237 | PDI insulin aggregation turbidity, A650, 90 min | inhibition, % at 10 µM | 350,000 tested, 0.052% active | AID 588391;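 active = mean inhibition across replicates of 30% or more, whatever share of single replicates reach that level; inconclusive = mean inhibition below 30% while every single replicate reaches 30%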
ERp5 inh = inhibitors of human ERp5; Q15084; ERp5 insulin aggregation, absorbance 650 nm, 90 min; inhibition, % at 9.99 µM; 350,000 tested, 0.05% active; AID 651711;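 active = mean replicate inhibition above about 25%, with every replicate also reaching it, limit read from the data, passing the limit was not always enough; inconclusive = only one of those two criteria met; inactive = neither criterion met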
PvdQ acylase = P. aeruginosa PvdQ acylase inhibition | purified PvdQ acylase, fluorescence plate reader | inhibition, % at 10 µM | 340,000 tested, 0.063% active; in the data active = inhibition above about 30%, passing the limit was not always enough; inconclusive = no clear call, values can overlap the other calls
N-glyco inh = N-linked glycosylation inhibition | D54 ERlucT glycosylation luciferase reporter, 24 h; percent of 100 nM tunicamycin response | reporter increase, % at 12.5 µM | 360,000 tested, 0.23% active | AID 588692;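 active = mean luciferase reporter signal, scaled so untreated is 0 and the glycosylation-blocking control 100, at or above a set limit in every replicate; inconclusive = mean reaches the limit but not every replicate does; inactive = mean below the limit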;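 also: luciferase carries N-glycosylation sites so blocking glycosylation raises the light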
Hits are given with their value.

For Cc1ccc(S(=O)(=O)N(C)CCCC(=O)Nc2ccncc2)cc1 the results were Vif inh inactive, PDI inh inactive, ERp5 inh inactive, PvdQ acylase inactive and N-glyco inh inactive.
For COC(=O)c1c(-n2c(C)cc(C=O)c2C)sc2c1CCCC2 the results were Vif inh 84, PDI inh inactive, ERp5 inh inactive, PvdQ acylase inactive and N-glyco inh inactive.
Screening CN(Cc1ccccc1)C(=O)C1CCN(S(=O)(=O)c2ccc3nc4c(c(C(=O)O)c3c2)CCCC4)CC1 returned Vif inh 69, PDI inh inactive, ERp5 inh inactive, PvdQ acylase inactive and N-glyco inh inactive.
Cc1nnc2ccc(-c3ccc(NS(=O)(=O)c4ccc(F)cc4F)cc3)nn12 was read as Vif inh 70.9, PDI inh inactive, ERp5 inh inactive, PvdQ acylase inactive and N-glyco inh inactive.
O=c1c(O[C@H]2O[C@@H](CO)[C@H](O)[C@@H](O)[C@@H]2O)c(-c2ccc(O)cc2)oc2cc(O)cc(O)c12 was read as Vif inh inactive, PDI inh 63.0, ERp5 inh inactive, PvdQ acylase inactive and N-glyco inh inactive.
Screening COc1ccc(/C=c2\s/c(=C/C(=O)c3ccc(C)cc3)[nH]c2=O)c(OC)c1 returned Vif inh 97, PDI inh inactive, ERp5 inh inactive, PvdQ acylase inactive and N-glyco inh inactive.
`CC(C)CC(=O)Nc1sc2c(c1C#N)CC(C)(C)NC2(C)C` gave Vif inh 56, PDI inh inactive, PvdQ acylase inactive and N-glyco inh inactive.
Screening COc1cc(-c2c(-c3ccsc3)sc3ccccc23)cc(OC)c1OC returned Vif inh inactive, PDI inh inactive, ERp5 inh inactive, PvdQ acylase inactive and N-glyco inh inactive.
For CCn1cnc2scc(-c3ccccc3)c2c1=O the results were Vif inh inactive, PDI inh inactive, PvdQ acylase inactive and N-glyco inh inactive.
For Cc1ccc(-c2nc(CN(C)Cc3cccc4cnccc34)c(C)o2)s1 the results were PDI inh inactive, ERp5 inh inactive, PvdQ acylase 51 and N-glyco inh inactive.
Screening O=C(c1ccccc1)c1cc2ccccc2oc1=O returned Vif inh inactive, PDI inh inactive, ERp5 inh inactive, PvdQ acylase inactive and N-glyco inh inactive.
`C[C@@H]1CN([C@H](C)CO)C(=O)c2c(c3ccccc3n2C)-c2ccccc2CO[C@@H]1CN(C)C(=O)Nc1ccccc1C(F)(F)F` gave Vif inh 53, PDI inh inactive, ERp5 inh inactive and N-glyco inh inactive.
`Cc1nnc2ccc(-c3ccc(NS(=O)(=O)c4ccccc4F)cc3)nn12` gave Vif inh inactive, PDI inh inactive, ERp5 inh inactive, PvdQ acylase inactive and N-glyco inh inactive.
O=C(c1ccc(Cl)c(S(=O)(=O)N2CCCC2)c1)N1CCN(Cc2ccccc2)CC1 was read as Vif inh inactive, PDI inh inactive, ERp5 inh inactive, PvdQ acylase inactive and N-glyco inh inactive.
Screening COc1cccc(-c2csc(N3CCN(C(=O)Nc4ccccc4OC)CC3)n2)c1 returned Vif inh 122.3, PDI inh inactive, ERp5 inh inactive, PvdQ acylase inactive and N-glyco inh inactive.
COc1ccc(S(=O)(=O)N(C)C[C@@H]2Oc3ccc(NC(=O)c4ccncc4)cc3C(=O)N([C@H](C)CO)C[C@@H]2C)cc1 was read as ERp5 inh 64.
`CCSC1=C(C#N)C(c2ccc(Cl)cc2)C2=C(CCCC2=O)N1` (stereo not drawn) gave Vif inh inactive, PDI inh inactive, PvdQ acylase inactive and N-glyco inh inactive.
Cc1cc(C(=O)CCC(=O)Nc2ccc(C(N)=O)cc2)c(C)s1 was read as Vif inh inactive, PDI inh inactive, ERp5 inh inactive and N-glyco inh inactive.
`Cc1cc(C=O)c(C)n1-c1sc2c(c1C(=O)O)CCCC2` gave Vif inh inactive, PDI inh inactive, PvdQ acylase inactive and N-glyco inh inactive.
Screening O=C(CCCn1c(SCC(=O)Nc2ccccc2C(F)(F)F)nc2ccccc2c1=O)NCC1CCCO1 (stereo not drawn) returned Vif inh inactive, PDI inh inactive, ERp5 inh inactive, PvdQ acylase inactive and N-glyco inh inactive.
Screening CN1CCS/C1=C/C=C1/SC(=S)N(Cc2ccccc2)C1=O returned Vif inh 51.6, PDI inh inactive, ERp5 inh inactive, PvdQ acylase inactive and N-glyco inh inactive.
For Cc1cc(NCCCn2ccnc2)n2nc(-c3ccc(Cl)cc3)cc2n1 the results were PDI inh inactive, ERp5 inh inactive, PvdQ acylase 35 and N-glyco inh inactive.
